Only some compounds are listed: those with a hit (about 19% of all), similar ones and a draw of the others.
DT40 TDP1 no CPT – qHTS for Inhibitors of human tyrosyl-DNA phosphodiesterase 1 (TDP1): qHTS in cells in absence of CPT. DT40 Tdp1-/- hTDP1 cells, no CPT, ATP luminescence, 48 h. Potency, µM (series often up to 46.2 µM), inactives show at the highest dose activity change, negative = growth inhibition, usual class: inhibitors. 15% of 420,000 active. AID 686978, 2013; further: potency means the concentration at half of the fitted maximal effect; on the % scale 0 is the no-effect control and ±100 the full control effect; nearly all actives have a fitted effect of over 55% in size
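Luminescent ATP content (CellTiter-Glo) served as the growth readout. Knockout chicken DT40 cells expressing human TDP1 were exposed to compounds without camptothecin for a minimum 48 hr at 37 °C.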
SW480 rerep – A quantitative high throughput screen for small molecules that induce DNA re-replication in SW480 colon adenocarcinoma cells; SW480 DNA re-replication, Hoechst DNA content imaging, 48 h; Potency, µM (series often up to 46.1 µM), for inactives: top-dose re-replication activation, most hits filed as activators; 1.8% of 340,000 active; AID 624297, 2012; further: potency means the concentration at half of the fitted maximal effect; % of control where 0% means no effect; nearly all actives have a fitted effect of over 55% in size
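250 cells/well; 23 nL cpd via pin tool; 48 hr, 37 C, 5% CO2; Hoechst 40 min; imager read of total nuclear intensity, ex 405/em 500-530 nm.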
DT40 TDP1 CPT – qHTS for Inhibitors of human tyrosyl-DNA phosphodiesterase 1 (TDP1): qHTS in cells in presence of CPT. chicken DT40 Tdp1-/-;hTDP1 cells + 20 nM CPT, ATP luminescence, 48 h. Potency, µM (titrated, usually from 46.2 µM), for inactives: top-dose activity change, negative = growth inhibition, usual class: inhibitors. 12% of 420,000 active; further: potency means the concentration at half of the fitted maximal effect; on the % scale 0 is the no-effect control and ±100 the full control effect; nearly all actives have a fitted effect of over 55% in size
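Cell growth measured by CellTiter-Glo luminescence after a minimum 48 h, 37 C compound exposure with 20 nM CPT in Tdp1-knockout DT40 cells stably expressing hTDP1, seeded 400/well; qHTS titration format.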
BCR signal inh – qHTS Assay to Find Inhibitors of Chronic Active B-Cell Receptor Signaling; ABC-DLBCL IkBa-CBG/CBR reporter, luminescence ratio, 4 h; Potency, µM (titrated, usually from 46.1 µM), for inactives: at the top dose activity change, negative = inhibition, most hits filed as inhibitors; 0.05% of 340,000 active; active means well fitted inhibition curve with a large enough effect in the signal ratio, with a control signal flat, not every such curve was filed as active; inconclusive means small, poorly fitted or top-dose-only effect, or effect the other way, or a change in a side signal; the % refers to the signal ratio;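 further: potency means the concentration at half of the fitted maximal effect; plate controls were basal doxycycline-induced cells for no effect and cells given 10 µM MG132 for full effect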
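Compounds up to 46 uM were incubated four hours with TMD8 cells whose green CBG68 luciferase is fused to IkappaBalpha; red CBR luminescence normalised the signal, and concentration-effect curves were fitted to fusion, red and ratio data.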
MCF10A rereplic – A quantitative high throughput screen for small molecules that induce DNA re-replication in MCF 10a normal breast cells | MCF 10A DNA re-replication, Hoechst nuclear intensity, 48 h | Potency, µM (top dose mostly 46.1 µM), for inactives: at the highest dose activity, positive = re-replication, hits mostly activators | 2.9% of 350,000 active | AID 624296, 2012; further: potency means the concentration at half of the fitted maximal effect; % of control where 0% means no effect; nearly all actives have a fitted effect of over 50% in size
IL1B secr inh – qHTS for Inhibitors of Inflammasome Signaling: IL-1-beta AlphaLISA Primary Screen; THP-1 LPS/ATP IL-1B secretion, AlphaLISA, 16 h; stronger effect = lower value; activity change, % at 57.5 µM; 4.7% of 360,000 active; in the data active means activity change below about -50%; inconclusive means mostly about -30% to -49%; further: on the % scale 0 is the no-effect control and ±100 the full control effect
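Secreted IL-1B measured by AlphaLISA bead assay after 16 h compound exposure of THP-1 cells; compounds (final up to 57.5 uM) added 1 h before LPS (250 ng/mL) and ATP (1.25 mM) stimulation; lower signal means less secretion.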
* hit, by the source's call; u = inconclusive; x = not tested or not shown; [ ] = another dose, or the depositor's remark. Unless noted, the call rests on the fitted dose curve; in most records, active means well fitted curve in the direction sought with a large enough effect; inconclusive means small, poorly fitted or top-dose-only effect, or another doubt; inactive means no such curve, though single readings can be large; an effect the other way counts as inactive or inconclusive.

SMILES | DT40 TDP1 no CPT | SW480 rerep | DT40 TDP1 CPT | BCR signal inh | MCF10A rereplic | IL1B secr inh
CN1CCn2cnc(C(=O)Nc3ccc(CNC(=O)OC(C)(C)C)cc3)c2C1=O | u | x | u | x | x | -9.9
CS(=O)(=O)c1ccc(-c2nnc(NC(=O)c3ccco3)o2)cc1 | -20.4% | -310.0% | 1.1% | -9.1% | -3.5% | 17.1
Cc1nnc(NC(=O)C(=O)c2cc(C)n(-c3ccc(C)c(C)c3)c2C)s1 | -22.2% | x | -25.9% | x | x | x
CC(C)(C)c1ccc(C(=O)N/N=C/c2cccc(Cl)c2)cc1 | 16.4µM* | u | u | u | 12.7% | u
O=C(CCc1nc2ccccc2c(=O)[nH]1)NC1CCN(Cc2ccccc2)CC1 | -28.0% | -9.1% | -27.9% | 2.0% | 6.8% | 22.8
COc1ccc(CC(C)N2CCN(c3cccc(C(F)(F)F)c3)CC2)cc1OC (centres undefined) | 25.9µM* | -0.8% | u | 15.9% | 3.7% | -20.2
COc1ccc(S(=O)(=O)Nc2ccc3c(c2)C(=O)N([C@@H](C)CO)C[C@H](C)[C@H](CN(C)S(=O)(=O)c2ccc(F)cc2)O3)cc1 | u | 3.1% | u | -2.9% | 12.9% | -26.1
O=C(NN1CCN(Cc2ccccc2Cl)CC1)c1ccc(Br)cc1 | u | 1.2% | -9.6% | 1.5% | u | 5.9
O=C(CC1C(=O)NCCN1Cc1ccc(-c2ccccc2)cc1)NCC1CC1 (centres undefined) | u | u | -4.1% | 1.4% | 5.4% | -54.4*
COCCNC(=O)C1(C)CCN(C(=O)c2ccc3ccccc3n2)C1 (centres undefined) | -22.4% | x | 6.0% | x | x | 4.8
CCCN1Cc2cccc(C(=O)Nc3cc(C)cc(C)c3)c2C1=O | u | x | -13.6% | x | x | x
OCC1(CCOc2ccccc2)CCN(Cc2ccccc2C(F)(F)F)CC1 | -27.3% | 1.6% | -12.5% | 2.0% | u | -55.1*
O=C(Cn1nc(-c2ccc(Cl)cc2)ccc1=O)NCc1ccccc1Cl | u | x | -28.3% | -8.7% | x | x
COc1ccc(C(CNC(=O)CSc2ccc(Br)cc2C)N2CCOCC2)cc1 (centres undefined) | u | 0.4% | u | -2.7% | 8.8% | -17.0
Cc1cccc(NS(=O)(=O)c2ccc3[nH]c4c(c3c2)CCCCCC4)c1 | u | x | 18.4µM* | x | x | x
CC(NC(=O)C1CCN(Cc2ccc(Oc3ccccc3)cc2)CC1)c1cccc2ccccc12 (centres undefined) | 14.6µM* | x | 23.1µM* | x | x | -24.4
Cc1ccc2nc(-c3ccco3)c(Cc3ccccc3)n2c1 | u | x | u | x | x | 1.5
O=P(O)(O)OP(=O)(O)OP(=O)(O)O | -13.9% | -0.8% | -18.4% | x | -0.1% | x
CCc1ccc(-c2csc(NC(=O)C3=NN(c4ccccc4)C(=O)CC3)n2)cc1 | 25.9µM* | -49.6% | u | u | 7.2% | 53.1
CCOC(=O)c1c(NC(=O)CN2C(=O)NC3(CCC(CC)CC3)C2=O)sc(C)c1-c1ccc(C)cc1 (centres undefined) | u | 4.6% | -11.9% | 7.9% | u | -3.0
CO[C@H]1CN(C)C(=O)c2ccc(NC(=O)C3CCC3)cc2OC[C@H](C)N(Cc2ccc(F)cc2)C[C@@H]1C | u | x | u | x | x | -69.9*
N[C@@H](Cn1cc(F)c(=O)[nH]c1=O)C(=O)O | 0.0% | x | 4.0% | x | x | x
Cc1cccc(/C=C\c2nc3ccccc3c(=O)[nH]2)c1 | 18.4µM* | 20.6µM* | 20.6µM* | 4.7% | 5.8µM* | -4.0
CCCCn1c(=NC(=O)C(C)(C)Oc2ccc(Cl)cc2)c(C(=O)OCC)cc2c(=O)n3ccccc3nc21 | -15.2% | x | -2.0% | x | x | x
O=C(CCN1C(=O)c2ccccc2C1=O)NCc1ccc(Cl)cc1 | 3.9% | -5.6% | 9.1% | 7.7% | -3.4% | -16.6
SMILES | DT40 TDP1 no CPT | SW480 rerep | DT40 TDP1 CPT | BCR signal inh | MCF10A rereplic | IL1B secr inh
Cn1nc(C2CC2)cc1NC(=O)C1(C)CCN1C(=O)Cc1ccc(-c2ccccc2)cc1 (centres undefined) | 20.6µM* | x | 20.6µM* | x | x | -22.5
Cc1cc(NC(=O)CSc2nc3ccccc3n2CCC#N)no1 | -0.2% | 8.5% | 7.2% | -4.2% | -3.0% | -55.6*
Nc1cc(S(=O)(=O)Nc2cc(Cl)ccc2Cl)ccc1N1CCOCC1 | u | u | u | 0.7% | 2.8% | -22.6
Fc1ccc2c(c1)-c1c(cnc3cc(-c4ccc(Cl)cc4)nn13)CO2 | -5.2% | x | -2.3% | x | x | x
Cc1nc(C)c(C(=O)Nc2ccc(Oc3ccccc3)cc2)o1 | 14.6µM* | -0.5% | u | -1.1% | 3.5% | 31.6
Cn1cc(CCCC(=O)NCc2cccc(Br)c2)c2ccccc21 | 18.4µM* | x | u | x | x | x
Cc1cc(Nc2ccccc2)n(-c2ccc(Br)cc2)n1 | u | u | 18.4µM* | -14.8% | u | 2.1
CC(C)c1ccc(C2=CC(c3cccc(Cl)c3)n3ncnc3N2)cc1 (centres undefined) | 23.1µM* | x | u | u | x | x
CSc1ccc(/C=N/NC(=O)c2ccc(C)c(C)c2)cc1 | 23.1µM* | 18.2% | u | 1.1% | u | -16.8
CC(CN1CCN(C)CC1)OC(=O)c1cccc(F)c1 (centres undefined) | 0.3% | -1.9% | -7.4% | -1.0% | -1.4% | 19.1
Cc1ccccc1-c1cnc(C(O)c2ccc(Cl)cc2C)[nH]1 (centres undefined) | u | x | u | x | x | 1.0
O=C(Cn1nc(-c2ccccc2)ccc1=O)Nc1ccc(N2CCN(C(=O)c3cccs3)CC2)cc1 | u | -3.3% | u | u | 3.5% | -57.2*
O=C(CC1C(=O)NCCN1Cc1cccc(Oc2ccccc2)c1)NCc1cccnc1 (centres undefined) | -19.8% | 5.2% | -2.3% | 9.3% | 11.8% | 0.6
NN(Cc1ccccc1)C(=S)Nc1ccc(Cl)c(Cl)c1 | -0.3% | 3.6% | -14.0% | 11.0% | 1.2% | -55.8*
Cc1ccccc1OCC(=O)Nc1ccc2[nH]ncc2c1 | -27.0% | 19.9% | -5.6% | -7.7% | 0.9% | -14.0
